Hits are enriched below; roughly 21% of the tested compounds scored in any of these assays.
Pf growth 96h = Primary qHTS for delayed death inhibitors of the malarial parasite plastid, 96 hour incubation; P. falciparum luciferase reporter growth, 96 h; Potency, µM (doses to about 28.7 µM), usual class: inhibitors; actives 6.9% (n = 320,000); active = well fitted inhibition curve with a large enough effect; inconclusive = small, poorly fitted or top-dose-only effect, or another doubt; inactive = no such curve, though single readings can be large or run the other way
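P. falciparum expressing integrated firefly luciferase grown in erythrocytes (2% hematocrit, 0.05% parasitemia final) with compounds for 96 hours at 37 C, 5% CO2. Growth inhibition read as loss of luminescence after adding luciferase detection reagent.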
Shiga inhibitor = A qHTS for Small Molecule Inhibitors of Shiga Toxin. actives 9.2% (n = 290,000). AID 2315, 2010. inhibition, % at 38.7 µM. Vero cells, Shiga toxin protein synthesis inhibition reporter; in the data active = inhibition mostly above about 28%, no sharp cut-off; inactive = mostly below about 43%
NS1 function inh = qHTS Assay for Inhibitors of Influenza NS1 Protein Function; actives 0.4% (n = 270,000); Potency, µM (titrated, usually from 46.1 µM); note: actives are rising curves; nearly all actives have a fitted effect of over 50% in size
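A cell-based growth assay was used: compounds that relieve NS1-induced slow growth of budding yeast raise OD600. Assay medium was yeast nitrogen base with ammonium sulphate and -URA supplement, pH 6.0, with 2% galactose.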
CHX counter = Cycloheximide Counterscreen for Small Molecule Inhibitors of Shiga Toxin; cell reporter, cycloheximide protein synthesis inhibition counterscreen; max response, %; actives 12% (n = 300,000); AID 2314, 2010; in the data active = max response mostly above about 13%, no sharp cut-off; inactive = mostly below about 14%; note: read at 38.3 µM for the half of the compounds with a filed dose
SARS PLpro yeast = qHTS of Yeast-based Assay for SARS-CoV PLP; S. cerevisiae expressing SARS-CoV PLpro, growth rescue; Potency, µM (doses to about 32.9 µM), most hits filed as activators; actives 0.19% (n = 330,000); AID 485353, 2010; note: nearly all actives have a fitted effect of over 55% in size
Pf growth 48h = Primary qHTS for delayed death inhibitors of the malarial parasite plastid, 48 hour incubation. Potency, µM (series often up to 28.7 µM), actives largely listed as inhibitors. actives 5.9% (n = 310,000). P. falciparum luciferase growth in erythrocytes, 48 h; active = well fitted inhibition curve with a large enough effect; inconclusive = small, poorly fitted or top-dose-only effect, or another doubt; inactive = no such curve, though single readings can be large or run the other way
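Erythrocytes infected with P. falciparum carrying an integrated firefly luciferase reporter (2% hematocrit, 0.1% parasitemia final) were exposed to compounds in RPMI 1640 with 0.5% Albumax at 37 C, 5% CO2. Growth inhibition was scored as reduced luminescence.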
Hits are given with their value; n = inactive; u = inconclusive; x = not tested or not shown; [ ] = dose if it differs, or a comment. Unless noted, calls come from the whole dose curve.

SMILES	Pf growth 96h	Shiga inhibitor	NS1 function inh	CHX counter	SARS PLpro yeast	Pf growth 48h
c1ccc(-c2nnc(CSc3nncs3)o2)cc1	n	63	n	46	n	n
CN1C[C@H](C(=O)N[C@]2(C)O[C@@]3(O)[C@@H]4CCCN4C(=O)[C@H](Cc4ccccc4)N3C2=O)CC2c3cccc4[nH]cc(c34)C[C@H]21 (stereo not given in full)	1.31µM	x	x	x	x	1.85µM
CN(Cc1ccccc1)C(=S)NC(=O)c1ccc(-c2ccccc2)cc1	7.38µM	n	n	n	n	u
CC1CCCC(C)N1CC(O)COC1CCC(C(C)(C)C)CC1 (stereo not given)	n	n	n	n	n	10µM
Cc1cc(Cl)ccc1N(CC(=O)NCc1ccccc1)S(C)(=O)=O	n	n	n	n	n	n
O=C(NC(=S)Nc1ccc(F)cc1)C1CCCCC1	n	89	n	23	n	n
O=c1[nH]c2ccccc2nc1-c1ccc(Cl)cc1	n	52	n	18	n	n
N#Cc1c(N)nc2c(c1-c1ccc(Br)s1)CCCC2	n	n	n	n	u	n
O=C(Cc1ccc(F)cc1)Nc1nnc(SCC(=O)NC2CCCC2)s1	n	n	n	n	n	n
COc1ccccc1N1C(=O)C(Cl)=C(N2CCCC2)C1=O	9.3µM	x	n	n	n	n
CN(C)c1ccc(C(=S)N2CCCC2)cc1Br	u	n	n	n	n	x
CN(C)n1cnc2ccsc2c1=O	n	n	n	n	n	n
CC1CCC(NC(=O)CCn2ccc3cc(S(=O)(=O)N4CCCC4)ccc32)CC1 (stereo not given)	u	n	n	n	n	u
CCOC(=O)c1cc(-c2ccccc2)sc1NC(=O)C(C)OC(=O)c1cccnc1OCC (stereo not given)	n	n	n	n	n	n
CC1(CCC(=O)N2CCCC(N3CCN(c4ccc(F)cc4)CC3)C2)CC1 (stereo not given)	u	n	n	n	n	n
CCN1CCN(S(=O)(=O)c2ccc(Cl)c(C(=O)Nc3ccc(OC(F)F)cc3)c2)CC1	u	n	n	n	n	n
Cc1cc(NS(=O)(=O)c2ccc(Nc3nc(-c4sc(C)nc4C)cs3)cc2)no1	n	n	n	n	n	x
Nc1c(C(=O)NCCN2CCOCC2)c2nc3ccccc3nc2n1Cc1ccccc1	u	n	n	n	n	u
CC(=O)Nc1ccc(OCC(=O)c2cc(C)ccc2C)cc1	9.3µM	n	n	n	n	x
Cc1ccc(S(=O)(=O)c2cc3ccccc3oc2=O)cc1	n	n	x	n	n	n
c1ccc2c(Nc3ccc(N4CCOCC4)cc3)nc(N3CCOCC3)nc2c1	n	n	n	n	n	u
O=C(Nc1ccc2c(c1)OCO2)c1ccc2c(c1)OCO2	n	67.2	n	39.6	n	n
Fc1ccc(CNC(=S)NCc2cccc(Cl)c2)cc1	10µM	n	u	n	n	u
CCN(CCNC(=O)CN(C)S(=O)(=O)c1cccc2nsnc12)c1ccccc1	12µM	n	n	n	n	x
CCOC(=O)c1c(C)n(C)c2ccc(OCC(O)CNCCc3ccccc3)cc12 (stereo not given)	4.7µM	n	n	n	n	u
SMILES	Pf growth 96h	Shiga inhibitor	NS1 function inh	CHX counter	SARS PLpro yeast	Pf growth 48h
O=C(NCc1cccnc1)c1cccc(S(=O)(=O)N2CCCC2)c1	n	n	u	52	n	n
Cc1ccc(C(=O)NC2CCN(S(=O)(=O)c3ccccc3)CC2)cc1	u	n	n	n	n	n
COc1ccc(N(Cc2ccccc2)N=O)cc1	n	x	n	17.7	n	n
O=C(Nc1cc(Cl)ccc1Oc1ccccc1)c1ccccc1F	n	n	n	n	n	u
CSC1=N/C(=C/c2cccnc2)C(=O)N1Cc1ccccc1	n	n	n	n	n	n
O=C(Nc1ccc2c(c1)OCO2)c1ccc(Cl)s1	n	81.2	n	77.6	n	x
O=C(Nc1cccc(Cl)c1)C1COc2ccccc2O1 (stereo not given)	1.7µM	n	n	16	n	n
CCN(CC)S(=O)(=O)c1cccc(C(=O)Nc2cc(C)cc(C)c2)c1	u	39	n	17	n	n
CCOC(=O)C1CCN(CC(=O)N(CC(C)C)c2c(N)n(CC(C)C)c(=O)[nH]c2=O)CC1	n	n	x	n	n	n
COc1cc2oc3ccccc3c(=O)c2cc1OC	n	n	n	n	n	n
CCOc1ccccc1CNCCc1ccc2c(c1)OCO2	u	n	n	n	n	n
O=C(CSc1nnnn1-c1ccc2c(c1)OCO2)NCc1ccccc1	u	n	n	n	n	n
Cc1ccc(O)c(CNc2cnc3ccccc3c2)c1	n	x	n	n	u	u
Cc1cccc(C(=O)Nc2cccc3c2CCCC3)c1	n	n	n	n	n	n
Cc1ccc(Nc2nc(C)cs2)cc1	u	125	n	54	n	n
CS(=O)(=O)Nc1ccc(C2=NN(S(C)(=O)=O)C(c3ccc4nccnc4c3)C2)cc1 (stereo not given)	n	n	n	15	n	n
CC1CC2(CCCCC2)N2C(=O)C(=O)c3cccc1c32 (stereo not given)	n	n	n	n	n	n
O=C(c1cc2cc(C(F)(F)F)ccc2s1)N1CCOCC1	n	83.7	x	35.8	n	n
COc1ccc(S(=O)(=O)N2CCN(C(=O)c3ccc([N+](=O)[O-])o3)CC2)cc1	u	n	n	n	n	u
OC(COCc1ccc2c(c1)OCO2)CN1CCC(Cc2ccccc2)CC1 (stereo not given)	n	n	n	n	n	n
Cc1ccc(OCc2nc(-c3ccccc3)no2)cc1	n	84	n	45	n	n
c1ccc(-c2noc(COc3ccc4c(c3)OCO4)n2)cc1	n[5.75 µM]	55	n	26	n	n
COc1ccc(CCNc2nc(C)nc3c2oc2ccccc23)cc1OC	n	n	n	n	n	x
COc1cc2c(cc1OC)/C(=C/C(=O)c1ccc([N+](=O)[O-])c(C)c1)NCC2	5.2µM	n	n	n	n	9.3µM
Cc1ccc(-c2noc(-c3cc4ccccc4oc3=O)n2)cc1	n	n	n	25	n	n
SMILES	Pf growth 96h	Shiga inhibitor	NS1 function inh	CHX counter	SARS PLpro yeast	Pf growth 48h
COc1ccc(NC(=O)CC2Oc3ccccc3NC2=O)c(OC)c1 (stereo not given)	n	n	n	n	n	n
COc1ccc(-c2cc(CNS(=O)(=O)c3ccc(F)cc3)on2)cc1	n	n	x	n	n	u
CC(=O)c1cccc(CN2CCN(C(C)C)C(CCO)C2)c1 (stereo not given)	u	n	n	n	n	n
Cc1nn(CC(=O)N(C)c2c(N)n(Cc3ccccc3)c(=O)[nH]c2=O)c(C)c1[N+](=O)[O-]	u	x	x	x	n	n
CSC1=N/C(=C/c2cccnc2)C(=O)N1Cc1ccc(Cl)cc1	u	n	n	44	n	6.6µM
C#CC[N+](C)(C)CC#Cc1ccc(Cl)cc1	u	n	n	n	n	1.65µM

Screening data: PubChem BioAssay, National Center for Advancing Translational Sciences (NCATS)
